Results reported in PubChem BioAssay (NCI).
About 83,000 compounds went through this panel and 20% of them were active in at least one assay; those are over-represented in the sample as a whole.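 Cells were grown in 96-well plates and exposed to the test compound at a single concentration for 48 hours; results are reported as percent growth, with values below 10 considered active.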 Active and inactive are the calls of the source.

Experiments:
Test in all cases: NCI-60 one-dose screen, 48 h (100 = growth as untreated, 0 = no growth, -100 = all killed)
Conditions in all cases: 10 µM
SR leukemia = system: SR leukemia
OVCAR-8 ovarian = system: OVCAR-8 ovarian
OVCAR-5 ovarian = system: OVCAR-5 ovarian
OVCAR-4 ovarian = system: OVCAR-4 ovarian
SK-OV-3 ovarian = system: SK-OV-3 ovarian
IGROV1 ovarian = system: IGROV1 ovarian
OVCAR-3 ovarian = system: OVCAR-3 ovarian
HS 578T breast = system: HS 578T breast
NCI/ADR-RES ovarian = system: NCI/ADR-RES ovarian
T-47D breast = system: T-47D breast
BT-549 breast = system: BT-549 breast
MDA-MB-435 melanoma = system: MDA-MB-435 melanoma
MCF7 breast = system: MCF7 breast
HCT-116 colon = system: HCT-116 colon
HCC-2998 colon = system: HCC-2998 colon
KM12 colon = system: KM12 colon
SW-620 colon = system: SW-620 colon
RPMI-8226 leukemia = system: RPMI-8226 leukemia

Measured: growth

COc1ccccc1-n1c(-c2csc(NC(C)=O)n2)n[nH]c1=S
inactive: SR leukemia 82.8% | OVCAR-8 ovarian 104% | OVCAR-5 ovarian 119% | OVCAR-4 ovarian 103% | SK-OV-3 ovarian 103% | IGROV1 ovarian 97.8% | OVCAR-3 ovarian 117% | HS 578T breast 105% | NCI/ADR-RES ovarian 96.2% | T-47D breast 104% | BT-549 breast 94.7% | MDA-MB-435 melanoma 85.3% | MCF7 breast 97.5% | HCT-116 colon 100% | HCC-2998 colon 101% | KM12 colon 104%

O=C1c2c(c3c4ccccc4n(CCCCCCN4CCOCC4)c3c3[nH]c4ccccc4c23)C(=O)N1O
active: SR leukemia -26.2% | OVCAR-8 ovarian 3.72% | SW-620 colon 4.79% | MCF7 breast 6.49% | HCT-116 colon -16%
inactive: OVCAR-5 ovarian 127% | OVCAR-4 ovarian 103% | SK-OV-3 ovarian 93% | IGROV1 ovarian 40.6% | OVCAR-3 ovarian 88.7% | HS 578T breast 106% | NCI/ADR-RES ovarian 43.9% | T-47D breast 79.9% | BT-549 breast 91.9% | MDA-MB-435 melanoma 56.4% | HCC-2998 colon 87.8% | KM12 colon 78%

CC1=CC2C(C(O)CC3(C)C2CC(C)C32OCOC23COCO3)C2(C)C/C(=C/O)C(=O)C=C12 (stereo unspecified)
inactive: OVCAR-8 ovarian 43.8% | OVCAR-5 ovarian 63.2% | OVCAR-4 ovarian 35.8% | SK-OV-3 ovarian 48.5% | IGROV1 ovarian 70.9% | OVCAR-3 ovarian 10.8% | HS 578T breast 83.4% | NCI/ADR-RES ovarian 17.3% | T-47D breast 24.3% | BT-549 breast 51.2% | HCC-2998 colon 35% | KM12 colon 12%
active: SR leukemia -38.8% | MDA-MB-435 melanoma 7.68% | SW-620 colon 5.28% | MCF7 breast 5.37% | HCT-116 colon -70.2%

C=CCN(CC=C)C(=O)[C@H](CC)[C@@H]1CC[C@@H](C)[C@@H]([C@H](C)[C@@H](O)[C@@H](C)C(=O)[C@H](CC)C2O[C@]3(C=C[C@@H](O)[C@]4(CC[C@@](C)([C@H]5CC[C@](O)(CC)[C@H](C)O5)O4)O3)[C@H](C)C[C@@H]2C)O1 (stereo partly specified)
active: SK-OV-3 ovarian 4.44% | NCI/ADR-RES ovarian 1.02% | T-47D breast 9.12% | MDA-MB-435 melanoma 6% | MCF7 breast 1.92% | HCT-116 colon 9.64%
inactive: SR leukemia 36.9% | OVCAR-8 ovarian 16% | OVCAR-5 ovarian 31.9% | OVCAR-4 ovarian 25.4% | IGROV1 ovarian 10.7% | OVCAR-3 ovarian 14.6% | HS 578T breast 13.4% | BT-549 breast 27.3% | HCC-2998 colon 12.6% | KM12 colon 27.5%

CCc1ccc(C2=NN(c3ccc(S(C)(=O)=O)cc3)C(=O)CC2)cc1
active: SR leukemia 4.42% | OVCAR-3 ovarian -13.6% | HS 578T breast -0.675% | NCI/ADR-RES ovarian 6.7% | MDA-MB-435 melanoma -24.3%
inactive: OVCAR-8 ovarian 39.1% | OVCAR-5 ovarian 48.7% | OVCAR-4 ovarian 76.2% | SK-OV-3 ovarian 28.7% | IGROV1 ovarian 37.4% | T-47D breast 41.4% | BT-549 breast 21.9% | MCF7 breast 26% | HCT-116 colon 15.7% | HCC-2998 colon 46.6% | KM12 colon 17.3%

COCCn1cc(-c2nc(-c3cccnc3)cs2)c2cc(F)ccc21
inactive: SR leukemia 63.5% | OVCAR-8 ovarian 102% | OVCAR-5 ovarian 92.7% | OVCAR-4 ovarian 95.6% | IGROV1 ovarian 110% | OVCAR-3 ovarian 94.1% | HS 578T breast 98.6% | NCI/ADR-RES ovarian 86% | T-47D breast 87.7% | BT-549 breast 93% | MDA-MB-435 melanoma 79.9% | SW-620 colon 99.4% | MCF7 breast 102% | HCT-116 colon 102% | HCC-2998 colon 102% | KM12 colon 69.4%
active: SK-OV-3 ovarian 7.36%

O=C1c2ccccc2-c2c1c1cccnc1c(=O)n2C[C@H](O)CO
inactive: SR leukemia 11.6% | OVCAR-8 ovarian 58.7% | OVCAR-5 ovarian 104% | OVCAR-4 ovarian 92.5% | SK-OV-3 ovarian 60.3% | IGROV1 ovarian 50.4% | OVCAR-3 ovarian 79.6% | HS 578T breast 85.1% | T-47D breast 59.6% | BT-549 breast 61.7% | MDA-MB-435 melanoma 87.5% | SW-620 colon 49.9% | MCF7 breast 25.5% | HCT-116 colon 38.5% | HCC-2998 colon 79.7% | KM12 colon 62.1%

CCCN(CCC)C(=O)[C@H](CC)[C@@H]1CC[C@@H](C)[C@@H]([C@H](C)[C@@H](O)[C@@H](C)C(=O)[C@H](CC)C2O[C@]3(C=C[C@@H](O)[C@]4(CC[C@@](C)([C@H]5CC[C@](O)(CC)[C@H](C)O5)O4)O3)[C@H](C)C[C@@H]2C)O1 (stereo partly specified)
inactive: SR leukemia 15.2% | OVCAR-8 ovarian 15% | OVCAR-5 ovarian 11.4% | IGROV1 ovarian 17.1% | HS 578T breast 11.7% | T-47D breast 11.1% | KM12 colon 19.9%
active: OVCAR-4 ovarian 7.28% | SK-OV-3 ovarian 3.96% | OVCAR-3 ovarian 2.11% | NCI/ADR-RES ovarian -11.2% | BT-549 breast 6.17% | MDA-MB-435 melanoma 3.17% | SW-620 colon 9.23% | MCF7 breast -15.3% | HCT-116 colon 6.43%

IC(I)I
active: HS 578T breast -4.06%
inactive: SR leukemia 122% | OVCAR-8 ovarian 107% | OVCAR-5 ovarian 94.1% | OVCAR-4 ovarian 108% | IGROV1 ovarian 103% | OVCAR-3 ovarian 106% | NCI/ADR-RES ovarian 105% | BT-549 breast 103% | MCF7 breast 100% | HCT-116 colon 106% | HCC-2998 colon 98%

COc1cc2c3c(n(C4CCN(C)CC4)c(=O)c2cc1OC)-c1cc2c(cc1C3=O)OCO2
active: SR leukemia 7.92% | OVCAR-3 ovarian -72%
inactive: OVCAR-8 ovarian 19.4% | OVCAR-5 ovarian 138% | OVCAR-4 ovarian 84.9% | SK-OV-3 ovarian 48.7% | IGROV1 ovarian 66.9% | HS 578T breast 109% | NCI/ADR-RES ovarian 64% | T-47D breast 31% | BT-549 breast 59.7% | MDA-MB-435 melanoma 84.5% | SW-620 colon 56.2% | MCF7 breast 24.8% | HCT-116 colon 40.8% | HCC-2998 colon 66.3% | KM12 colon 75.9%

Cc1cn(-c2cccc(NC(=O)c3ccc(C)c(Nc4nccc(-c5cccnc5)n4)c3)c2)cn1
active: SR leukemia 1.26% | OVCAR-8 ovarian 0.284% | OVCAR-4 ovarian -58.1% | SK-OV-3 ovarian -54.2% | IGROV1 ovarian -11.7% | OVCAR-3 ovarian -33.7% | HS 578T breast -8.85% | NCI/ADR-RES ovarian 7.25% | BT-549 breast -39.4% | MDA-MB-435 melanoma -27.8% | MCF7 breast -24.6% | HCT-116 colon -87.4% | KM12 colon -94.9%
inactive: OVCAR-5 ovarian 41.3% | T-47D breast 46% | SW-620 colon 20.2% | HCC-2998 colon 41.7%

CCOc1ccccc1/C=N\N=C(\N)N/N=C/c1ccccc1OCC
inactive: RPMI-8226 leukemia 27.1% | OVCAR-8 ovarian 39.1% | OVCAR-5 ovarian 93.4% | OVCAR-4 ovarian 71.8% | SK-OV-3 ovarian 10.3% | T-47D breast 14.8% | BT-549 breast 36% | HCT-116 colon 24.9%
active: OVCAR-3 ovarian 7.41% | NCI/ADR-RES ovarian 3.57% | MDA-MB-435 melanoma -3.3% | MCF7 breast 8.26%

CN(C)c1ccc(/C=N/NC(=O)c2cccc3ccccc23)c(Cl)c1
active: RPMI-8226 leukemia 7.96% | OVCAR-3 ovarian -17.4% | NCI/ADR-RES ovarian -9.37% | MDA-MB-435 melanoma -22.1%
inactive: OVCAR-8 ovarian 36.5% | OVCAR-5 ovarian 58.1% | OVCAR-4 ovarian 50.9% | SK-OV-3 ovarian 16.9% | IGROV1 ovarian 46.1% | HS 578T breast 42.2% | T-47D breast 25.4% | BT-549 breast 45.3% | SW-620 colon 24.2% | MCF7 breast 15.1% | HCT-116 colon 31% | HCC-2998 colon 61.2% | KM12 colon 22.7%

O=C1/C(=C/c2cccc(F)c2)Cc2ccccc21
inactive: RPMI-8226 leukemia 93.3% | OVCAR-8 ovarian 97.4% | OVCAR-5 ovarian 120% | OVCAR-4 ovarian 97.5% | SK-OV-3 ovarian 108% | IGROV1 ovarian 99.6% | OVCAR-3 ovarian 113% | HS 578T breast 181% | NCI/ADR-RES ovarian 102% | T-47D breast 103% | BT-549 breast 106% | MDA-MB-435 melanoma 97.9% | SW-620 colon 102% | MCF7 breast 25.1% | HCC-2998 colon 97.1% | KM12 colon 98.7%

COC1=CC(=O)OC(c2ccc(OC)cc2)C1 (stereo unspecified)
inactive: RPMI-8226 leukemia 111% | OVCAR-8 ovarian 105% | OVCAR-5 ovarian 106% | OVCAR-4 ovarian 106% | SK-OV-3 ovarian 117% | OVCAR-3 ovarian 103% | HS 578T breast 111% | NCI/ADR-RES ovarian 102% | T-47D breast 101% | BT-549 breast 105% | MDA-MB-435 melanoma 114% | SW-620 colon 102% | MCF7 breast 99.8% | HCT-116 colon 108% | KM12 colon 102%

CC1OC2CC(=O)OC2C2=C1C(=O)c1c(O)c3c(c(O)c1C2=O)C1CC(O)C3(O)C(C)O1 (stereo unspecified)
active: RPMI-8226 leukemia -6.28% | OVCAR-8 ovarian 5.64% | OVCAR-5 ovarian -47.3% | OVCAR-4 ovarian -99.6% | SK-OV-3 ovarian 8.13% | IGROV1 ovarian -36.7% | OVCAR-3 ovarian -34.1% | HS 578T breast -12.3% | NCI/ADR-RES ovarian 1.39% | T-47D breast -21.4% | BT-549 breast -98.7% | MDA-MB-435 melanoma -0.0926% | SW-620 colon -36.4% | MCF7 breast -71% | HCT-116 colon -91.5% | HCC-2998 colon -28.4% | KM12 colon -34.7%

COC(=O)CC[C@@H](C)[C@H]1CC[C@H]2[C@@H]3CC[C@@H]4C[C@H](O)CC[C@]4(C)[C@H]3C[C@H](O)[C@]12C
inactive: RPMI-8226 leukemia 68.4% | OVCAR-8 ovarian 103% | OVCAR-5 ovarian 109% | OVCAR-4 ovarian 110% | SK-OV-3 ovarian 111% | OVCAR-3 ovarian 102% | HS 578T breast 114% | NCI/ADR-RES ovarian 106% | T-47D breast 89.2% | BT-549 breast 96.4% | MDA-MB-435 melanoma 118% | SW-620 colon 107% | MCF7 breast 84.8% | HCT-116 colon 86.7% | KM12 colon 102%

COc1cc(C2CC(c3cc(Cl)c(C)cc3O)=NN2c2ccc(S(N)(=O)=O)cc2)cc(OC)c1OC (stereo unspecified)
active: IGROV1 ovarian 3.35% | NCI/ADR-RES ovarian 3.9% | T-47D breast -1.47% | MCF7 breast -15.4% | HCT-116 colon -14.3% | HCC-2998 colon -20.6% | KM12 colon 2.06%
inactive: RPMI-8226 leukemia 11.9% | OVCAR-8 ovarian 34.4% | OVCAR-5 ovarian 19.4% | OVCAR-4 ovarian 33.1% | SK-OV-3 ovarian 14.5% | OVCAR-3 ovarian 20.7% | HS 578T breast 30.3% | BT-549 breast 30.9% | MDA-MB-435 melanoma 20.9% | SW-620 colon 18.8%
